Screening data: PubChem, National Center for Advancing Translational Sciences (NCATS)
Rows were chosen to be rich in hits. Some 21% of all compounds tested hit in one or more screens of this group.
Shiga inhibitor = inhibitors of Shiga toxin in Vero cells | Vero cells, Shiga toxin protein synthesis inhibition reporter | inhibition, % at 38.7 µM | hit rate 9.2% among 290,000 | AID 2315; in the data active = inhibition mostly above about 28%, no sharp cut-off; inactive = mostly below about 43%; also: 0% is about no effect
Cycloheximide cs = affects cycloheximide protein synthesis inhibition readout, counter-screen; hit rate 12% among 300,000; max response, %; cell reporter, cycloheximide protein synthesis inhibition counterscreen; in the data active = max response mostly above about 13%, no sharp cut-off; inactive = mostly below about 14%; also: read at 38.3 µM for the half of the compounds with a filed dose; 0% is about no effect
HCV inh = inhibitors of hepatitis C virus infection | Huh7.5.1 HCVcc-Cre infection, luciferase reporter, 44 h | Potency, µM (highest dose often 41.8 µM), without a hit: top-dose activity change, negative = inhibition, most hits filed as inhibitors | hit rate 3.4% among 340,000 | AID 651820; also: potency is read from the fitted curve at half-maximal effect; % is scaled to controls: 0 for no effect and ±100 for the full control effect
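1,000 cells/well; 4 h culture; + compound; + HCVcc-Cre (~0.5 moi); 44 h; luciferase substrate, RT 15 min; read 15 sec.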
HCMV inh = human cytomegalovirus inhibition; HFF cells, HCMV-luciferase reporter, 72 h; active compounds read low; activity change, negative = inhibition, % at 57.5 µM; hit rate 4.5% among 410,000; in the data active = activity change below about -60%; inconclusive = no clear call, values can overlap the other calls; inactive = above about -39%; also: % is scaled to controls: 0 for no effect and ±100 for the full control effect
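HFF cells seeded 16 h at 37C, treated with compounds, infected with luciferase-reporter HCMV at MOI 1 PFU/cell; luciferase read at 72 h post infection, normalized to buffer-only and Salinomycin controls.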
Pf growth 48h = inhibits P. falciparum growth in the first generation, 48 h. Potency, µM (top dose mostly 28.7 µM), inactives show at the highest dose activity change, negative = inhibition, usual class: inhibitors. P. falciparum luciferase growth in erythrocytes, 48 h. hit rate 5.9% among 310,000. AID 504832; also: potency is read from the fitted curve at half-maximal effect; % is scaled to controls: 0 for no effect and ±100 for the full control effect
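In quantitative HTS format, infected erythrocytes bearing luciferase-reporter parasites were treated for a single generation at 37 C. Luminescence after adding detection reagent served as the growth measure.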
Pf growth 96h = P. falciparum growth inhibition at 96 hour, primary screen for plastid delayed-death inhibitors; P. falciparum luciferase reporter growth, 96 h; Potency, µM (top dose mostly 28.7 µM), for the others: at the top dose activity change, negative = inhibition, most hits filed as inhibitors; hit rate 6.9% among 320,000; also: potency is read from the fitted curve at half-maximal effect; % is scaled to controls: 0 for no effect and ±100 for the full control effect
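Infected RBCs, 2% Hct / 0.05% parasitemia final; luciferase-reporter P. falciparum; cpd 96 h, 37 C, 5% CO2; luciferase detection reagent; luminescence.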
* marks the source's active call; other numbers are inactive results; ? = inconclusive; nt = no result given; + = active, no number. Unless noted, calls follow the shape of the dose curve; as a rule, active = well fitted inhibition curve with a large enough effect; inconclusive = small, poorly fitted or top-dose-only effect, or another doubt; inactive = no such curve, though single readings can be large or run the other way.

SMILES | Shiga inhibitor | Cycloheximide cs | HCV inh | HCMV inh | Pf growth 48h | Pf growth 96h
Oc1ccccc1/C=N/Nc1nc2ccccc2o1 | 97.1* | 62.3* | ? | + | 2.62µM* | 2.08µM*
Cc1ccc(C)c(N2CCN(C(=O)CCc3nnc4n(C)c(=O)c5ccccc5n34)CC2)c1 | nt | nt | nt | 19.3 | nt | nt
CCC(=O)N1CCc2cc(Br)cc(S(=O)(=O)C3(C(=O)OC)CC3)c21 | -7.8 | -2.6 | 0.0% | 7.3 | 4.15µM* | ?
Cc1cccc(NC(=O)Nc2cccs2)c1C | nt | nt | nt | -13.5 | nt | nt
O=C(COC(=O)c1c(F)cccc1Cl)NC1CCCC1 | 109.8* | 51.4* | -8.9% | 2.4 | 93.3% | 84.7%
N#CC[C@H](c1ccccc1)N1CCN(Cc2ccccc2)CCC1=O | -8.0 | 1.7 | 4.8% | -30.3 | 6.6% | ?
C/C(=N\NC(=O)CNC(=O)C(c1ccccc1)c1ccccc1)c1ccc(C(C)(C)C)cc1 | -10.7 | 0.6 | 20.8% | -75.6* | -18.1% | 20.5%
CS(=O)(=O)N1CCCCC1c1cc(C(=O)Nc2cccc3c2CCCC3)no1 (stereo not drawn) | nt | nt | nt | 7.6 | nt | nt
Cc1ccc(N=Cc2ccc(N(C)C)cc2)cc1 | -11.5 | 7.4 | -6.5% | 36.8 | 60.3% | 15.2%
Cc1cccc(NC(=O)C2COc3ccccc3O2)c1 (stereo not drawn) | 72.1* | 42.9* | 5.0% | 30.8 | 43.7% | 77.5%
Cc1ccc(N=N/C(=C\O)C(=O)c2ccc(Cl)cc2)cc1 | 105.9* | 36.0* | 10µM* | -87.1* | ? | 85.0%
CCCCNS(=O)(=O)c1ccc2nc(-c3cccnc3)cc(C(=O)NCCC)c2c1 | nt | nt | nt | -66.0* | nt | nt
Cc1cc(CC(C)CC(C)(C)C)n(O)c(=O)c1 (stereo not drawn) | nt | nt | nt | nt | 4.78µM* | 3.01µM*
CC(C)CC(=O)N1CCN(Cc2ccccc2[N+](=O)[O-])CC1 | -6.1 | 0.6 | 3.6% | -28.9 | -18.4% | ?
CC(/C=N\NC(=O)c1ccc2c(c1)OCO2)c1ccccc1 (stereo not drawn) | 45.5* | 26.8* | 5.4% | 37.0 | 15.7% | 4.5%
CCc1ccc2oc(C(=O)N3CCN(c4ccc(OC)cc4)CC3)cc(=O)c2c1 | 24.5 | 1.8 | ? | -62.6* | 30.3% | -13.9%
COc1ccccc1NC(=O)CSC1=Nc2ccccc2C2=NC(CCC(=O)NCc3ccco3)C(=O)N12 (stereo not drawn) | nt | nt | nt | -14.6 | nt | nt
Cc1ccc(Cl)cc1NC(=S)N(Cc1cccnc1)Cc1ccccc1Cl | -26.4 | 11.0 | -13.4% | -1.6 | 13.1µM* | 20.2%
Cc1nc2nc(-c3cccs3)cn2nc1C | 54.1 | 30.9* | 7.8% | 150.4 | 185.6% | 168.7%
Cc1cc(NC(=O)COC(=O)COc2ccc3c4c(c(=O)oc3c2)CCC4)no1 | -6.3 | -3.1 | 18.7% | -6.4 | 2.3% | -7.4%
CC(C)NC(=O)c1nnc2n1CCN(Cc1cccc3c1OCO3)C2 | nt | nt | nt | -12.8 | nt | nt
COc1ccc(-c2nsc(NC(=O)c3oc4ccccc4c3C)n2)cc1 | nt | nt | nt | 0.8 | nt | nt
COc1ccc2c(c1)c1c(c(=O)n(-c3cc(Cl)ccc3C)c(=O)n1Cc1ccc(F)cc1)n2C | nt | nt | nt | -0.4 | nt | nt
CC(=O)c1nn(-c2ccccc2)cc1C(=O)c1cccc(Br)c1 | 22.8 | 1.4 | -24.1% | -34.3 | 1.6% | -5.6%
CCCCN(CC)CCCNC(=O)c1cn(C)c(=O)c2c1c1ccccc1n2C | -13.1 | -7.2 | 8.3% | 12.3 | ? | -18.6%
SMILES | Shiga inhibitor | Cycloheximide cs | HCV inh | HCMV inh | Pf growth 48h | Pf growth 96h
Cc1cccc(Cn2c(SCc3ccc(C(=O)NCc4cccs4)cc3)nc3cccnc32)c1 | nt | nt | nt | -34.7 | nt | nt
CCOC(=O)CN(Cc1ccccc1)C(C(=O)NC1CCCCC1)c1ccc(C)cc1 (stereo not drawn) | nt | nt | nt | -18.7 | nt | nt
COc1ccc(C(C)=O)cc1CC(C(=O)c1ccccc1)N(C)C (stereo not drawn) | 4.7 | 22.2* | -11.6% | -12.8 | 12.8% | 37.7%
COC(=O)c1cc(NC(=O)CN2CCc3cc4c(cc3C2)OCCCO4)cc(C(=O)OC)c1 | -4.5 | -0.9 | ? | -10.4 | -6.0% | 9.28µM*
CCOc1ccc(NC(=S)Nc2ccccc2C2CC2)cc1 | -17.6 | 7.3 | 11.2% | ? | ? | -5.8%
CN(C)c1cnn(-c2ccccc2)c(=O)c1Cl | 146.2* | 43.3* | 8.2% | ? | 40.0% | 21.5%
CCC(=O)N1CCCc2cc(S(=O)(=O)N3CCN(c4ncccn4)CC3)ccc21 | -12.7 | -5.7 | 16.6% | 3.1 | nt | -28.0%
COc1ccc(/C=C2\N=C(c3ccccc3Cl)NC2=O)cc1 | 48.1 | 33.6* | ? | -73.3* | -3.8% | -2.1%
CCN(CC(=O)Nc1c(F)cccc1F)C(=O)C1CCCO1 (stereo not drawn) | nt | nt | nt | 35.9 | nt | nt
CCN(CC)CCC(c1ccc(OC)cc1)c1c(O)cc(OC)cc1OC (stereo not drawn) | -0.3 | -1.2 | -14.1% | -11.1 | 1.31µM* | 1.31µM*
CCOC(=O)N1N=C(c2ccc(OC)cc2)CC1(O)C(F)(F)F (stereo not drawn) | 48.9* | 42.5* | 1.4% | 28.9 | 69.7% | 20.6%
CSc1ccccc1C(=O)Nc1cc(C)ccc1C | -11.1 | -2.4 | -0.5% | ? | -3.6% | ?
COc1ccc(C)cc1N(C(=O)c1cccc(F)c1)c1nc2ccccc2s1 | -4.1 | -1.0 | ? | 18.8 | ? | ?
CC(C)Cn1c(CN(C)Cc2ccccc2)nc2c1c(=O)n(C)c(=O)n2C | -8.2 | -4.0 | ? | -34.7 | -15.2% | -28.2%
Cc1ccc(S(=O)(=O)Nc2ccc(O)c3cccnc23)cc1 | 3.9 | -3.4 | -2.7% | 10.0 | 6.57µM* | 9.28µM*
COc1ccc(C(c2nnnn2CS(=O)(=O)c2ccc(C)cc2)N2CCN(c3ncccn3)CC2)cc1 (stereo not drawn) | 14.9 | -2.9 | -3.7% | -5.0 | 9.28µM* | ?
CCOc1cccc2cc(C(=O)N3CCOCC3)c(=O)oc12 | 5.6 | 9.5 | -0.8% | 14.0 | 16.2% | 11.7µM*
Cc1cccc(/C=N/NC(=O)Cc2ccc(Cl)cc2)c1O | -7.0 | -2.3 | 12.6µM* | -89.3* | ? | 98.4%
Cc1ccc(NC(=O)C2CCCN(S(=O)(=O)c3cccc4cccnc34)C2)cc1 (stereo not drawn) | 0.7 | 5.1 | -23.8% | 73.9 | ? | ?
COc1ccc(/C=N/Nc2nc(N3CCCCC3)nc(N3CCCCC3)n2)cc1[N+](=O)[O-] | -3.2 | -1.7 | 3.55µM* | -74.2* | ? | 46.7%
CN1CCN(c2ccc(CNS(=O)(=O)c3ccccc3)cc2)CC1 | 15.7 | 1.0 | 17.5% | 11.0 | 10.1% | 41.8%
